A selection: hits, their analogues and other compounds. The true share with any hit is near 22%.
Pf growth 48h = inhibits P. falciparum growth in the first generation, 48 h; P. falciparum luciferase growth in erythrocytes, 48 h; Potency, µM (highest dose often 28.7 µM), hits mostly inhibitors; 5.9% of 310,000 active; AID 504832
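In quantitative HTS format, infected erythrocytes bearing luciferase-reporter parasites were treated for a single generation at 37 C. Luminescence after adding detection reagent served as the growth measure.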
Pf growth 96h = P. falciparum growth inhibition at 96 hour, primary screen for plastid delayed-death inhibitors. P. falciparum luciferase reporter growth, 96 h. Potency, µM (series often up to 28.7 µM), actives largely listed as inhibitors. 6.9% of 320,000 active. AID 504834
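Delayed-death screen, second-generation endpoint: infected erythrocytes, 2% hematocrit, 0.05% parasitemia final; 96 hours at 37 C, 5% CO2; luciferase detection reagent; luminescence decrease equals reduced growth.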
Cycloheximide cs = counter-screen hit for Shiga toxin inhibitors, cycloheximide. max response, %. 12% of 300,000 active. cell reporter, cycloheximide protein synthesis inhibition counterscreen. AID 2314; in the data active = max response mostly above about 13%, no sharp cut-off; inactive = mostly below about 14%; also: read at 38.3 µM for the half of the compounds with a filed dose
LmPK inhibitor = inhibitors of Leishmania mexicana pyruvate kinase | Q27686 | purified LmPK, Kinase-Glo ATP luminescence, 1 h | Potency, µM (titrated, usually from 57.5 µM), hits mostly inhibitors | 0.37% of 290,000 active | AID 1721
Target sequence (Q27686 whole entry, looked up): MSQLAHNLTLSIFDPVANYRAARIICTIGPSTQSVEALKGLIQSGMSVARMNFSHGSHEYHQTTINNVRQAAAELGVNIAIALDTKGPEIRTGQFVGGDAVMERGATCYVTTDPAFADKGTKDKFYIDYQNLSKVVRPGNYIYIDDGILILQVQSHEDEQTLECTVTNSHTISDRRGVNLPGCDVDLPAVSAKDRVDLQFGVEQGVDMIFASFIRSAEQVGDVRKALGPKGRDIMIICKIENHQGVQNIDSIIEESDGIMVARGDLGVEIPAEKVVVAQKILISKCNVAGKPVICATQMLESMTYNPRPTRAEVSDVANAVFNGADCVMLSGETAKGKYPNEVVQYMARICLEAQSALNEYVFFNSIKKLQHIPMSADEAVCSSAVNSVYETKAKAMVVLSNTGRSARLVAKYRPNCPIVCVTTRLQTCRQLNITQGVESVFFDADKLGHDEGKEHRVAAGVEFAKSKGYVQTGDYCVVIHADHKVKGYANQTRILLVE
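qHTS format; LmPK 0.1 nM; substrates PEP 0.5 mM and ADP 0.1 mM. One-hour room-temperature incubation, then coupled luciferase luminescence; 0.5 nM enzyme wells mark activation.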
Shiga inhibitor = inhibitors of Shiga toxin in Vero cells; Vero cells, Shiga toxin protein synthesis inhibition reporter; inhibition, % at 38.7 µM; 9.2% of 290,000 active; AID 2315; in the data active = inhibition mostly above about 28%, no sharp cut-off; inactive = mostly below about 43%
Hits are given with their value; 0 = inactive; ? = inconclusive; - = no result shown; [ ] = another dose, or the depositor's remark. Unless noted, calls follow the shape of the dose curve; as a rule, active = well fitted inhibition curve with a large enough effect; inconclusive = small, poorly fitted or top-dose-only effect, or another doubt; inactive = no such curve, though single readings can be large or run the other way.

SMILES	Pf growth 48h	Pf growth 96h	Cycloheximide cs	LmPK inhibitor	Shiga inhibitor
Cc1[nH]c2ccc(Br)cc2c(=O)c1CN1CCCCCC1	10µM	0	0	0	0
Cc1ccc(S(=O)(=O)NC(C)CCc2ccccc2)cc1C(N)=O (stereo not drawn)	0	?	0	0	0
N#C/C(=C\c1c[nH]c2ccccc12)C(=O)NCC1CCCO1 (stereo not drawn)	0	0	31	0	54
CC(C)(C)NC(=O)C(=O)NNC(=O)c1cccc(F)c1	0	0	37.7	0	0
CC(C)CN(C(=O)CCCOc1ccc(Cl)cc1Cl)c1c(N)n(Cc2ccccc2)c(=O)[nH]c1=O	12µM	?	-	-	-
CCCCn1c(=O)[nH]c(=O)c2c(C(=O)OCC)cc(-c3cccs3)nc21	0	0	0	0	0
Cc1ccc(C(=O)COc2cc(C)nc3nncn23)cc1	0	0	0	0	0
CC1(C)CC(=O)C(N=Nc2cccc([N+](=O)[O-])c2)=C(O)C1	0	0	45.3	0	63.4
CC(C)Oc1ccc(CNC(=O)Cn2ccc3cc(S(=O)(=O)N4CCCC4)ccc32)cc1	0	?	0	0	0
O=C(CC(=O)Nc1cccc(Cl)c1Cl)Nc1cccc(Cl)c1Cl	-	0	0	0	0
Cc1cc2nc(-c3cccnc3SCC(=O)NCc3ccco3)[nH]c2cc1C	0	0	21	?	0
Cc1cccc(NC(=O)c2sc(Cl)nc2C)c1C	0	?	0	0	0
O=C(CSc1n[nH]c(-c2ccccc2)n1)Nc1ccccc1O	0	0	0	0	0
NC(=O)C1(c2ccccc2)OC1c1ccccc1 (stereo not drawn)	0	0	-	-	-
CCC(=O)N/N=C/c1ccc(OS(=O)(=O)c2ccccc2)cc1	10µM	?	0	0	0
COc1ccc(OCc2cc(C(=O)N3C[C@H]4CC[C@H]3C4)no2)c(Cl)c1	0	0	36	0	88
CCOC(=O)CN(C(=O)CSc1nnc(CNc2ccc(F)cc2)n1C)c1ccccc1	?	-	0	0	0
COc1ccc(N2Cc3ccccc3C2=NC(=O)c2ccc(C)cc2)cc1OC	?	?	0	0	0
Cc1ccc(NC(=O)c2ccccc2F)nc1	0	-	43.0	?	66.4
CCOC(=O)C(CCCOc1ccccc1C)C(=O)OCC	0	9.3µM	0	0	0
O=C(COc1ccc(F)cc1)Nc1nc2c(s1)CCCC2	0	?	37.6	0	0
O=C(N=C1c2ccccc2CN1c1ccccc1)c1cccc([N+](=O)[O-])c1	0	0	18.5	0	0
CC(C)c1ccc(C(=O)CSc2n[nH]c(-c3ccncc3)n2)cc1	-	2.6µM	0	0	0
N#Cc1ccc(C(=O)Nc2cc(S(=O)(=O)N3CCCC3)ccc2OCC(F)(F)F)cc1	0	0	0	0	0
CN(CC(=O)Nc1ccc(F)cc1)C(=O)c1cccc(S(=O)(=O)N2CCN(c3ccccc3)CC2)c1	0	?	0	0	0
SMILES	Pf growth 48h	Pf growth 96h	Cycloheximide cs	LmPK inhibitor	Shiga inhibitor
COc1ccc(CN2C(=O)/C(=C/c3ccc(-c4ccc(Cl)c(C(=O)O)c4)o3)SC2=S)cc1	0	0	0	0	0
C=CCNC(=O)NC(=O)CN1C(=O)NC(c2ccccc2)(c2ccccc2)C1=O	0	0	0	0	0
Cc1cc2ccccc2n1CCNC(=O)C1CCCCC1	0	0	0	0	0
CCN(c1ccc(OC)cc1)S(=O)(=O)c1ccc(-c2ccc(=O)[nH]n2)o1	0	0	0	0	0
O=C(COC(=O)Cc1ccccc1F)NCCNC(=O)COC(=O)Cc1ccccc1F	0	0	-	-	-
COC(=O)CCN1CCc2cc(N=Nc3ccc([N+](=O)[O-])cc3)ccc21	0	0	39	0	0
O=C(Cc1ccsc1)NNC(=O)c1ccccc1O	0	0	-	-	-
COc1cccc(OCCSc2nc(N)cc(N)n2)c1	-	0	38	0	0
CCCn1c(=O)[nH]c(=O)c2c(C(=O)OCC)cc(-c3cccs3)nc21	?	?	31	0	44
CCN=C1SC(C(=O)Nc2ccc(OC)cc2)CC(=O)N1CC (stereo not drawn)	0	0	0	0	0
O=C(Nc1cccc(F)c1)c1ccc(-c2ccccc2Cl)o1	0	?	66	0	105
CCCCCOC(=O)CSc1n[nH]c(=O)[nH]c1=O	0	-	0	0	0
O=C(CSc1n[nH]c(-c2ccccc2)n1)c1ccccc1	0	0	52	0	71
Cc1cc(C)cc(OCC(=O)Nc2ccc(N3CCCC3)cc2)c1	?	0	0	0	0
CCOC(=O)N1CCN(C(=O)c2ccc3oc(CCCc4ccccc4)nc3c2)CC1	0	10µM	39	0	81
CN(C)S(=O)(=O)c1cc(NC(=O)CN2CCN(c3ccccc3O)CC2)ccc1Cl	?	?	0	0	0
CC(C)(C)OC(=O)NCCCC[C@H](NC(=O)c1nc[nH]c1C(=O)NCc1ccccc1)C(=O)OC(C)(C)C	?	?	0	0	0
CCOc1cccc2cc(C(=O)NCc3ccc(OC)cc3)c(=N)oc12	?	10µM	0	0	0
CCOC(=O)c1cccc(-c2ccc(C=O)o2)c1	0	?	46.5	0	116.3
Cc1nnc(NC(=O)CC23CC4CC(CC(C4)C2)C3)s1	0	0	0	0	0
Cc1ccc(-c2cc(-c3c(C)nn(C)c(=O)c3N)[nH]n2)cc1	?	?	26	0	0
CN1CCN(c2ccc(S(=O)(=O)N3CCCCC3)cc2NC(=O)/C=C/c2ccc(Cl)c([N+](=O)[O-])c2)CC1	2.9µM	5.9µM	-	-	-
Cn1c(=O)n(C)c2cc(NC(=O)Cc3ccccc3[N+](=O)[O-])ccc21	0	?	0	0	0
O=C(CP(=O)(c1ccccc1)c1ccccc1)Nn1cnnc1	0	0	49.2	0	98.8
CCOC(=O)c1nn(-c2ccc(C)cc2)c(=O)c2c(N)scc12	?	-	0	0	0
SMILES	Pf growth 48h	Pf growth 96h	Cycloheximide cs	LmPK inhibitor	Shiga inhibitor
COc1ccc(CN2CCNC(=O)C2CC(=O)NCc2csc(C)n2)c(F)c1 (stereo not drawn)	0	0	0	0	0
C/C(=N\NC(=O)c1ccccc1C)c1cccnc1	0	0	31	0	106
CCC(=O)NNc1nc2c(F)cccc2s1	0	0	0	0	0
Cn1ncc(Cl)c1C(=O)NC1CCCC1	0	0	0	0	0
COC(=O)C1C(=O)C=C(Nc2ccc(F)cc2F)CC1c1ccccc1 (stereo not drawn)	0	0	21	0	0
COc1cccc(C(=O)N[C@@H](C)C(=O)N2CCC3(CC2)NCCc2[nH]cnc23)c1	0	0	0	0	0
COc1ccc(CCC(=O)Nc2cccc(S(=O)(=O)N3CCCCCC3)c2)cc1OC	10.4µM	?	-	-	-
Cc1ccc(N(CC(O)CN2CCOCC2)S(=O)(=O)c2ccc([N+](=O)[O-])cc2)cc1 (stereo not drawn)	0	0	0	0	0
O=C(c1ccc(Cl)cc1)N1N=CCC1(O)c1ccc(Cl)cc1 (stereo not drawn)	0	0	22	0	0
COC(=O)c1sc(N)c(C(=O)OC)c1CSc1nc2sc3c(c2c(=O)n1C)CCC3	?	1.7µM	0	0	0
O=C(CNC(=O)c1sc2ccccc2c1Cl)NCc1ccc(F)cc1	0	0	-	-	-

Screening data from PubChem.
